Exocytosis inh = LAMP-1 surface exposure blockers, TALL-104 cells – cell-based, flow cytometry, MLPCN library, primary screen. AID 651702, 2012. 360,000 compounds, 0.66% hits. TALL-104 LAMP-1 surface exposure; cells stimulated with thapsigargin and PMA. inhibition, % at 10 µM;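 active means inhibition above about 55%, limit read from the data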
VLA-4 inh = inhibition in human VLA-4 binding assay, primary screen, VLA-4 allosteric modulator project, MLPCN library, flow cytometry, VLA-4 expressing cells | Integrin alpha-4 (Homo sapiens), P13612 | ligand binding flow cytometry | inhibition, % (about 7 µM as worked out from the volumes in the protocol) | 330,000 compounds, 0.2% hits | AID 2557, 2010; in the data active means inhibition above about 50%
CaV13 ICDI inh = Disruptors of the CACNA1D IQ motif to Ca2+-dependent inactivation inhibitor domain association, primary screening, Förster resonance energy transfer in intact living … | HEK cells, CFP/YFP FRET ICDI-IQ, plate reader, 10 min; percent FRET-ratio fall versus neutral wells | inhibition, % at 12.3 µM | 340,000 compounds, 0.098% hits | AID 743397;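 active means mean replicate inhibition of at least 30% and at least 1% of replicates passing that level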;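 further: 0% = median of the neutral control wells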
ABCB6 inh 2 = ABCB6 transporter inhibitors, primary screen, K562-ABCB6 cells, flow cytometry, MLPCN library; 360,000 compounds, 0.19% hits; ATP-binding cassette sub-family B member 6 (Homo sapiens), Q9NP58; fluorescence ratio to DMSO, % at 10 µM; AID 602162, 2011; K562-ABCB6 porphyrin accumulation, 1 h; hits give low values;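 active means fluorescence ratio to DMSO below 75%, the collection mean minus 3 SD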;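 further: signal is porphyrin accumulated inside mitochondria; 100% equals median channel fluorescence of DMSO control wells; lower ratio means ABCB6 inhibition with less porphyrin fluorescence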
Exocytosis CP01 = inhibitors of lytic granule exocytosis, confirmation, TALL-104 cells, flow cytometry, Cherry Pick01; shares compounds with Exocytosis inh; LAMP-1 externalization; stimulated with PMA plus thapsigargin; inhibition, % at 10 µM; 1,500 compounds, 11% hits; AID 651954, 2012; in the data active means inhibition above about 60%;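 further: 0% = stimulated vehicle wells and 100% = unstimulated wells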
* hit, by the source's call; nt = no result shown. A selection: hits, their analogues and other compounds. The true share with any hit is near 1.1%.

SMILES	Exocytosis inh	VLA-4 inh	CaV13 ICDI inh	ABCB6 inh 2	Exocytosis CP01
COc1cccc(-n2nc(C(=O)N3CC(C)CC(C)C3)c3ccccc3c2=O)c1 (stereo not given)	-1	7	-4	106	nt
COc1cc2ccccc2cc1C(=O)O	3	0	-5	96	nt
O=c1[nH]c2ccccc2nc1/C=C/c1ccc(O)cc1	-2	nt	-12	113	nt
Cc1ccc(-c2nn(-c3ccccc3)cc2CN(Cc2ccccc2)C(=O)c2ccco2)o1	108*	-14	-4	98	104*
C=CCc1ccc(OCC(O)CN2CCN(c3ccccc3OC)CC2)c(OC)c1 (stereo not given)	-2	0	-3	92	nt
Cc1oc(=O)c(NC(=O)c2ccc(Cl)cc2)cc1C(=O)c1ccccc1	103*	23	-4	96	-9
COc1ccc(/C=C/c2c(-c3ccc(OC)cc3)sc3cc(OC)c(OC)cc23)cc1	-2	42	-6	99	nt
CCCCNC(=O)c1cc2c(=O)n(CC)c3ccccc3c2s1	60*	4	-3	96	-11
CN1CCN(C(=O)C2CCC(CNS(=O)(=O)c3cccc4cccnc34)CC2)CC1 (stereo not given)	0	-2	21	92	nt
CCN(CC)CCNc1ncnc2c1sc1nc(N3CCCC3)c3c(c12)CC(C)(C)OC3	56*	18	-2	96	1
CCn1c(SCc2ccccc2)nnc1-c1cccnc1	1	23	-13	99	nt
COc1ccc(C(=O)OC(C)C(=O)NC(C)CCc2ccccc2)c(OC)c1 (stereo not given)	58*	10	-2	94	-12
COC(=O)[C@H](Cc1c[nH]c2ccccc12)NC(=O)Cc1c[nH]c2ccccc12	66*	-3	-13	97	-12
COc1ccccc1Cc1c(-c2ccc(Cl)cc2)nc2ccc(C)cn12	nt	nt	-7	nt	nt
CC(C)CC(=O)NC1(C(F)(F)F)NC(=O)N(c2ccccc2)C1=O (stereo not given)	90*	-5	4	101	-4
COc1ccc2[nH]c3c(N4CCc5ccccc5C4)ncnc3c2c1	99*	17	2	92	102*
CCOC(=O)C1CCCN(Cc2ccc(OCc3ccccc3)c(OC)c2)C1 (stereo not given)	57*	7	-1	97	-13
Cc1cnc(C(=O)OCC(=O)NCCc2ccccc2)cn1	110*	9	-4	99	-4
COc1ccccc1N(CC(=O)NCCc1ccccc1)C(=O)CCC(=O)Nc1cc(C)ccn1	62*	1	-3	90	-14
Clc1nc(CN2CCOCC2)nc2sc3c(c12)CCC3	-1	0	-2	98	nt
O=C1C(=O)c2ccc(-c3ccccc3)cc2-c2ccccc21	74*	15	-9	100	0
O=C(NCC1CCCCC1)c1cccc(-c2ccc(O)cc2)c1	59*	2	-18	104	-4
CC(C)(C)c1ccc(C#C[C@@H]2C=C[C@@H](O)[C@@H](COC(=O)Nc3ccccc3)O2)cc1	nt	nt	-11	nt	nt
CCCCNC(=O)C[C@H]1C[C@@]2(C(=O)OC)C(=C[C@H](COCc3ccccc3)O[C@@H]2C)N(CCC2=CCCCC2)C1=O	nt	nt	-6	nt	nt
C=CC(=O)NC1CCCCN(CCC)C1=O (stereo not given)	nt	nt	-2	nt	nt
SMILES	Exocytosis inh	VLA-4 inh	CaV13 ICDI inh	ABCB6 inh 2	Exocytosis CP01
CCOc1ccccc1CN1CCN(CCCc2ccccc2)CC1CCO (stereo not given)	63*	13	-3	90	-11
NC(=O)Nc1ccc(C(=O)OCC(=O)Nc2sccc2C(N)=O)cc1	-2	nt	-14	96	nt
CCOC(=O)C1CCN(Cc2cc(Cl)c3ccccc3c2O)CC1	78*	-3	nt	100	0
COc1cc(/C=C2\SC(=Nc3ccccc3)N(Cc3ccco3)C2=O)ccc1OC(C)C(=O)O (stereo not given)	-1	-15	-3	101	nt
C[C@@H]1COc2cccc(NCCO)c2S(=O)(=O)N1	nt	nt	-5	nt	nt
CCCCc1c(-c2ccc(OC)cc2)ncn1CCc1ccccc1OC	82*	nt	-9	126	27
COc1ccc(OC)c(NC(=O)CN(Cc2ccc(F)cc2)C2CCCCC2)c1	76*	15	-3	96	-11
CCOC(=O)C1(CCOc2ccccc2)CCN(Cc2ccc(O)c(OC)c2)CC1	70*	-1	6	95	-10
Cc1c(CN2CCC(CO)(CCOc3ccccc3)CC2)[nH]c2c(Cl)cccc12	92*	16	-8	97	13
CCc1ccc(CN(Cc2cccnc2)C(=O)/C=C/c2ccc(OC)cc2)cc1	61*	-11	-3	133	-14
COc1ccc(S(=O)(=O)N2CCCOC2CNC(=O)C(=O)NCCO)cc1 (stereo not given)	2	nt	-12	98	nt
COc1ccc2nc(N(CCN(C)C)C(=O)c3ccc4ccccc4c3)sc2c1	11	2	-6	103	nt
NC(=O)c1nsc(C(=O)N(Cc2ccco2)C(C(=O)NCc2ccc(F)cc2)c2ccc(O)cc2)c1N (stereo not given)	32	-9	-7	110	nt
CCCN1C(=O)COc2ccc(-c3n[nH]c(=O)c4ccccc34)cc21	-2	0	-5	96	nt
Cc1cc(C(=O)COC(=O)c2ccc(Cl)c(S(N)(=O)=O)c2)c(C)n1C1CC1	2	5	-2	100	nt
CCn1c(=O)c2cc(C(=O)NC(C)C)sc2c2ccccc21	2	8	-3	98	nt
COc1ccc(N(CC(=O)NCCC2=CCCCC2)S(=O)(=O)c2ccccc2)cc1	62*	5	-1	103	-5
CCCCCC/C=C/c1ccc(OC)c([C@H]2[C@H]3C=CC[C@@H](C)[C@@H]3C(=O)N2Cc2ccccc2)c1	67*	2	-10	96	-3
C/C=C/c1ccc(OCCOCCNCc2ccccc2)c(OC)c1	70*	8	7	103	-5
O=S1(=O)CC(N2CCN(CC3CC3)CC2)CN1C1CCCCC1 (stereo not given)	2	nt	-11	101	nt
O=C(N[C@@H](Cc1cccnc1)C(=O)N1CCC[C@H]1C(=O)NCCc1ccccc1Cl)c1ccco1	nt	nt	-3	nt	nt
Cc1c(C(=O)N2CCN(c3ccc([N+](=O)[O-])cc3)CC2)oc2ccccc12	0	11	-6	86	nt
Cc1ccc(C(=O)N2CCN(Cc3ccccc3)CC2)cc1S(=O)(=O)N1CCOCC1	-6	nt	-6	99	nt
COC(=O)c1ccccc1S(=O)(=O)N1CCC(C(=O)OCC(=O)NCC(F)(F)F)CC1	96*	11	-2	97	-6
COC(=O)c1ccc(OC(=O)CS(=O)c2ccccc2[N+](=O)[O-])cc1 (stereo not given)	-3	19	-5	102	nt
CCOC(=O)C1CCN(C(=O)NS(=O)(=O)c2ccc(C)cc2)CC1	2	16	-5	104	nt
CC(C)OCCOc1ccc2oc(-c3ccco3)cc(=O)c2c1	-3	5	-4	92	nt
CCCOc1c(OC)cccc1C1CC(=O)Nc2cc3c(cc21)OCO3 (stereo not given)	3	2	-1	99	nt

Screens (PubChem)
